# Shown are actives, neighbours in structure and some others; about 12% of the full set was active somewhere.
# SARS PLpro yeast – inhibitors of SARS-CoV papain-like protease in yeast; S. cerevisiae expressing SARS-CoV PLpro, growth rescue; Potency, µM (series often up to 32.9 µM), without a hit: at the highest dose activity, positive = growth rescue, actives largely listed as activators; 330,000 compounds, 0.19% hits; calls by dose curve; further: 0% is about no effect; nearly all actives have a fitted effect of over 55% in size
# Pf growth 96h – P. falciparum growth inhibition at 96 hours; P. falciparum luciferase reporter growth, 96 h; Potency, µM (highest dose often 28.7 µM), inactives show at the highest dose activity change, negative = inhibition, hits mostly inhibitors; 320,000 compounds, 6.9% hits; further: on the % scale 0 is the no-effect control and ±100 the full control effect
#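 P. falciparum expressing integrated firefly luciferase grown in erythrocytes (2% hematocrit, 0.05% parasitemia final) with compounds for 96 hours at 37 C, 5% CO2. Growth inhibition read as loss of luminescence after adding luciferase detection reagent.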
# Pf growth 48h – P. falciparum growth inhibition at 48 hours (one generation). P. falciparum luciferase growth in erythrocytes, 48 h. Potency, µM (titrated, usually from 28.7 µM), for inactives: at the top dose activity change, negative = inhibition, actives largely listed as inhibitors. 310,000 compounds, 5.9% hits; further: on the % scale 0 is the no-effect control and ±100 the full control effect
#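 A one-generation exposure of luciferase-tagged malaria parasites in RPMI 1640/Albumax erythrocyte culture, 37 C and 5% CO2. Inhibition is inferred from decreased luminescence after adding detection reagent.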
# Sm TGR block – S. mansoni TGR enzyme inhibition; purified TGR, DTNB reduction, TNB absorbance 405 nm; 360,000 compounds, 3% hits; AID 485364; Potency, µM (titrated, usually from 114 µM), for the others: at the highest dose activity change, negative = inhibition, hits mostly inhibitors; further: on the % scale 0 is the no-effect control and ±100 the full control effect; nearly all actives have a fitted effect of over 60% in size
#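 Kinetic colorimetric format: TGR-catalysed, NADPH-driven DTNB reduction monitored via TNB absorbance. Enzyme dispensed at 20 nM; compound exposure 15 min at room temperature before reaction start.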
# AmpC inh no detg – AmpC beta-lactamase inhibition without detergent | AmpC nitrocefin hydrolysis, absorbance 480 nm, 0.0001% Triton | Potency, µM (titrated, usually from 57.1 µM), without a hit: at the highest dose activity change, negative = inhibition, actives largely listed as inhibitors | AID 485341 | 330,000 compounds, 0.52% hits;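 further: plate controls were no compound for no effect and no enzyme for full effect; nearly all actives have a fitted effect of over 20% in size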
# Target sequence (P00811 whole entry, looked up): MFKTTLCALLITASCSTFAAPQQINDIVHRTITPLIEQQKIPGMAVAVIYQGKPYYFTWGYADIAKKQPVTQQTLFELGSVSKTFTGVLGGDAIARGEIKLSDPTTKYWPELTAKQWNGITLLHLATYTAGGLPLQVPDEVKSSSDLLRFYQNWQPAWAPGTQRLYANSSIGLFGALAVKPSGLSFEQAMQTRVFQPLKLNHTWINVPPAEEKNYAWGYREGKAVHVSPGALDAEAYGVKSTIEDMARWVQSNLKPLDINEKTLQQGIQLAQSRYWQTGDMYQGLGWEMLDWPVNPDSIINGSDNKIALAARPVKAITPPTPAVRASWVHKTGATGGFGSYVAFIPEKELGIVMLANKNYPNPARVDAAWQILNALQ
#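 20 mM phosphate pH 7.0 + 0.01% (detergent screen) or 0.0001% Triton X-100; 5.3 nM AmpC reagent; cpd preinc 15 min RT; nitrocefin (800 uM stock) to start; A480 q20 s × 4 min; Activity was normalised to no-enzyme and no-compound control wells.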
# AmpC inh detg – AmpC beta-lactamase inhibition with detergent present | 370,000 compounds, 0.041% hits | P00811 | Potency, µM (doses to about 114 µM), for the others: at the top dose activity change, negative = inhibition, actives largely listed as inhibitors | AmpC hydrolysis of nitrocefin, absorbance 480 nm, 0.01% Triton;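 further: 0% = no-compound wells and -100% = no-enzyme wells; nearly all actives have a fitted effect of over 25% in size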
#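 AmpC (5.3 nM in the dispensed reagent) in 20 mM phosphate pH 7.0 with 0.01% (detergent screen) or 0.0001% Triton X-100 was preincubated with compounds for 15 min at room temperature. Nitrocefin was then added from an 800 uM solution, and hydrolysis was followed at 480 nm.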
# * hit, by the source's call; ? = inconclusive; / = not tested or not shown; [ ] = dose if it differs, or a comment. Unless noted, the call rests on the fitted dose curve; in most records, active means well fitted curve in the direction sought with a large enough effect; inconclusive means small, poorly fitted or top-dose-only effect, or another doubt; inactive means no such curve, though single readings can be large; an effect the other way counts as inactive or inconclusive. Potency means the concentration at half of the fitted maximal effect.
SMILES,SARS PLpro yeast,Pf growth 96h,Pf growth 48h,Sm TGR block,AmpC inh no detg,AmpC inh detg
O=C(Nc1ccccc1)NC1CCCCC1,-1%,45%,/,-14%,-12%,-7%
CCOC(=O)C1CCN(C(=O)c2cc3ccccc3oc2=O)CC1,0%,1%,36%,-2%,-2%,-6%
COc1cccc(CNC(=O)c2cc3c(=O)oc4ccc(C)cc4c3s2)c1,/,/,/,6%,/,10%
Cc1c(C)c2cccnc2c2ncccc12,5%,?,1.9µM*,-3%,6%,5%
CCN(CC)S(=O)(=O)c1ccc2c(c1)N(CC(=O)NCc1ccccc1)C(=O)C1CCCCN21 (centres undefined),/,/,/,3%,/,9%
CCCC(=O)NC(c1ccco1)c1cc([N+](=O)[O-])c2cccnc2c1O (centres undefined),?,15%,?,28µM*,-18%,-7%
CN1CCN(C(=O)c2ccc3c(c2)N(Cc2c(F)cccc2Cl)C(=O)c2ccccc2S3)CC1,/,/,/,-17%,/,2%
Cn1nnc(NC(=S)NC(=O)c2cccc3ccccc23)n1,7%,13µM*,?,-23%,-34%,-3%
O=C(CC(=O)Nc1ccccc1C(F)(F)F)Nc1ccccc1C(F)(F)F,-2%,33%,1%,0%,-13%,2%
O=C(NCC(c1ccco1)N1CCOCC1)c1ccc(F)c(F)c1 (centres undefined),2%,0%,52%,?,-12%,0%
C=CCn1c(SCC(=O)N2CCOCC2)nc2scc(-c3ccco3)c2c1=O,-3%,20%,0%,4.5µM*,94%,?
CCOC(=O)[C@H]1[C@H]2COc3ccc(OC)cc3[C@@H]2N2C(=O)CN(CCc3c[nH]c4ccccc34)C(=O)[C@@]12C,-8%,?,13µM*,0%,95%,1%
N#CC(C#N)=CNc1cccnc1,0%,-9%,13%,-22%,0%,5%
Cc1ccc(C)c(N2CC(O)(c3cccs3)[N+]3=C2CCCC3)c1 (centres undefined),0%,?,10µM*,-6%,1%,-2%
CC(C)c1nnc(NC(=O)C2CCN(S(=O)(=O)c3ccc(-n4cnnn4)cc3)CC2)s1,11%,?,-2%,-12%,-15%,-8%
CCN(CC)CCNC(=O)c1c(O)c2ccccc2n(Cc2ccccc2)c1=O,7%,4.1µM*,12µM*,10%,54%,-12%
CSc1n[nH]c(/N=C/c2oc(O)c3ccccc23)n1,1%,16%,14%,-4%,-21%,2%
S=C(NCCN(C1CCCCC1)C1CCCC1)Nc1cccc(Cl)c1,2%,-2%,2.9µM*,-25%,-9%,-10%
COc1ccccc1C(=O)C1CCCN(C(=O)c2cnn(C(C)C)c2)C1 (centres undefined),?,2%,1%,-28%,14%,-9%
CCOC(=O)c1ccc2[nH]cc(C(C)=O)c(=O)c2c1,-26%,3%,4.7µM*,2%,-24%,-11%
COc1ccc(S(=O)(=O)Nc2ccc3c(c2)C(=O)N([C@H](C)CO)C[C@H](C)[C@@H](CN(C)C(=O)Nc2c(C)noc2C)O3)cc1,7%,/,/,/,-6%,/
CCC(NC(=O)c1ccncc1)c1ccccc1 (centres undefined),7%,15µM*,2%,2%,-11%,5%
Cc1ccc(C(=O)n2nc(C)c(S(=O)(=O)N3CCOCC3)c2C)cc1C,/,/,/,-13%,/,-4%

# Screening data: PubChem BioAssay, National Center for Advancing Translational Sciences (NCATS)
